This is a sample that favours compounds with a hit; in the whole collection about 2.2% have one here.
Mot1-301 SUMO = inhibitors of SUMOylation pathway: yeast Mot1-301 growth rescue; S. cerevisiae Mot1-301 growth rescue, ATP luminescence, 38.5C; percent above DMSO median, 100 means doubled; growth rescue, % at 18.8 µM; 320,000 tested, 1% active; AID 2716;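 active = every valid replicate shows activation above 250% relative to neutral control wells; inactive = the rest, any valid replicate at or below 250%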
PHOSPHO1 block = PHOSPHO1 (human) inhibition | Q8TCT1 | recombinant PHOSPHO1, absorbance phosphatase assay | inhibition, % at 13.3 µM | 290,000 tested, 1.1% active | AID 1565; in the data active = inhibition above about 60%
GASC-1 inh = inhibitors of human GASC-1 (JMJD2C) demethylase; Q9H3R0; GST-JMJD2C(1-420) H3K9me3 demethylation, DELFIA europium; inhibition, % at 2.35 µM; 330,000 tested, 0.069% active;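 active = more than half of a compound's replicate wells show inhibition beyond 50%, single wells judged on their own value; inconclusive = some, but no more than half, of replicates pass 50% inhibition; inactive = no replicate passes 50% inhibition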;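 note: signal counts dimethyl H3K9 product captured on neutravidin plate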
Target sequence (Q9H3R0 1-420 limits assumed): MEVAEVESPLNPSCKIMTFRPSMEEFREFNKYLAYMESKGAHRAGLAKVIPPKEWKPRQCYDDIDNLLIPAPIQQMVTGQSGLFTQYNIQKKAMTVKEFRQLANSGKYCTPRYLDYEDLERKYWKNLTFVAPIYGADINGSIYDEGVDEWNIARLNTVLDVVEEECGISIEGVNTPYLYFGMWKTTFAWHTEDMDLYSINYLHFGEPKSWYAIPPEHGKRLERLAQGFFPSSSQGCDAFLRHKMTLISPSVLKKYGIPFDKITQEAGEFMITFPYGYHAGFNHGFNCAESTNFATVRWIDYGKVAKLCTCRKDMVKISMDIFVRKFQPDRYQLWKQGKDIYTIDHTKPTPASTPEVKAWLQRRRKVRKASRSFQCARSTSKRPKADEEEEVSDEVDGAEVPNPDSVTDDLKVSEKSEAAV
PvdQ inh = P. aeruginosa PvdQ acylase inhibition | purified PvdQ acylase, fluorescence plate reader | inhibition, % at 10 µM | 340,000 tested, 0.063% active; in the data active = inhibition above about 30%, passing the limit was not always enough; inconclusive = no clear call, values can overlap the other calls
HDAC3 inhib = inhibitors of human histone deacetylase 3; O15379; recombinant HDAC3, fluorogenic peptide/trypsin coupled, fluorescence; inhibition, % at 8.3 µM; 320,000 tested, 0.15% active; in the data active = inhibition above about 26%, passing the limit was not always enough; inconclusive = no clear call, values can overlap the other calls
pCIP destab = compounds decreasing mouse p/CIP protein stability; F442A p/CIP-EGFP cells, EGFP fluorescence, 16 h; Q05BA5; AID 1984; 290,000 tested, 0.01% active; decrease of EGFP signal, % at 10 µM;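 active = EGFP signal decrease of at least 30% at 10 µM or well 3 SD below plate mean, unless failing retest; inactive = the rest, including hits failing retest or dose response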
Mot1 SUMO dose = inhibits SUMO pathway, affecting Mot1-301 yeast growth; shares compounds with Mot1-301 SUMO; S. cerevisiae Mot1-301 galactose growth, ATP luminescence, 24 h; -100 = growth of slx-deleted rescue strain; growth activity, percent, % at 42 µM; 2,300 tested, under 10 active;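 active = Signal drops as the depositor expects, and the fitted half-maximal dose is no more than ten times the top valid tested dose; inconclusive = Poor fit, or a flat curve whose signal drops by 30% to 70%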;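 note: more negative values mean stronger growth rescue toward the control strain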
Of the large screens only hits and unclear results are named; the others gave an inactive call (follow-up assays come after a bar, where shown); ! = not confirmed by another sample.

O=C(CSc1ncnc2ccccc12)NCc1ccco1	none
CCCCCCCCCCOC(=O)Cn1c(COc2ccc(OC)cc2)[n+](C)c2ccccc21	Mot1-301 SUMO 562.6!, HDAC3 inhib inconclusive | Mot1 SUMO dose inactive
CN(C)S(=O)(=O)c1ccc(Cl)c(NC(=O)CN2C(=O)NC(C)(C3CC3)C2=O)c1 (stereo not drawn)	Mot1-301 SUMO 651 | Mot1 SUMO dose inactive
COc1ccc(Cn2c(=O)[nH]c3cc(C(=O)N4CCN(c5ccc(C(C)=O)cc5)CC4)ccc3c2=O)cc1	none
COc1ccccc1C(=O)Nc1ccnn1C1CCN(Cc2ncc[nH]2)CC1	none
O=C1NC2(CCCCC2)NN1c1ccccc1	Mot1-301 SUMO 479 | Mot1 SUMO dose inactive
CN(C)c1nccc(N(Cc2ccccc2)Cc2ccccc2)c1C#N	none
O=[N+]([O-])c1ccc(N/N=C/c2cccc(O)c2)cc1	Mot1-301 SUMO 483.5 | Mot1 SUMO dose inactive
Cc1nc(NC(=S)NC(=O)COc2ccc(Cl)cc2)ccc1Br	none
CCCCN1C=CC(=C2C(=O)c3ccccc3C2=O)C=C1	none
CN(C)S(=O)(=O)N1CCc2ccccc2C1	Mot1-301 SUMO active | Mot1 SUMO dose inactive
COc1ccc(S(=O)(=O)NC(C)C(=O)NCc2ccccn2)cc1OC (stereo not drawn)	none
CCN(C(=O)COC(=O)c1cc([N+](=O)[O-])ccc1N1CCOCC1)C1CCCCC1	Mot1-301 SUMO 538 (no result: PHOSPHO1 block, HDAC3 inhib, pCIP destab) | Mot1 SUMO dose inactive
CCCCn1c(N)c(N(CCOC)C(=O)c2ccc(Cl)c(S(=O)(=O)N3CCCCC3)c2)c(=O)[nH]c1=O	Mot1-301 SUMO 697.6 (no result: PHOSPHO1 block, pCIP destab) | Mot1 SUMO dose inactive
O=C(NCc1ccccc1)c1cccc(COc2ccc(Cl)cc2)c1	Mot1-301 SUMO active | Mot1 SUMO dose inactive
COc1ccc(Cl)cc1NC(=O)C1CCCN(c2cc(C)nc3ncnn23)C1 (stereo not drawn)	Mot1-301 SUMO 732.5 | Mot1 SUMO dose inactive
Cc1cc(C)nc(N(C#N)Cc2cccc3ccccc23)n1	none
Cc1ccccc1OCc1nc(-c2ccccc2)no1	Mot1-301 SUMO 390 | Mot1 SUMO dose inactive
Cc1ccc(S(=O)(=O)NCC(=O)OCC(=O)c2ccc(Br)s2)cc1	Mot1-301 SUMO 746.6 | Mot1 SUMO dose inactive
CC1(C)CC(=O)C=C(OC(=O)c2ccc(Cl)cc2)C1	Mot1-301 SUMO 470 | Mot1 SUMO dose inactive
O=C(CNC(=O)c1ccccc1C(F)(F)F)N/N=C/c1cccs1	none
CC(=O)Nc1cccc2c1C(=O)N(c1ccccc1C)C2=O	Mot1-301 SUMO 518.3 | Mot1 SUMO dose inactive
O=c1ccc(NS(=O)(=O)c2ccccc2)cn1Cc1ccc(Cl)c(Cl)c1	none
COc1ccc(N2CCN(C(=O)Cc3ccc(OC)c(OC)c3)CC2)cc1	none
CCCCOc1ccc(C(=O)Nc2ccc(N3CCN(C)CC3)cc2)cc1	Mot1-301 SUMO active | Mot1 SUMO dose inactive
CCOc1ccc(CN(C)C(=O)[C@H](Cc2ccccc2)NC(=O)OCc2ccccc2)cc1OC	none
COc1ccc(/C=C2\SC(=S)N(CCCC(=O)Nc3cc(C)on3)C2=O)cc1OC	Mot1-301 SUMO active | Mot1 SUMO dose inactive
COc1ccc(OCC(=O)Nc2ccc(C)cc2)cc1	Mot1-301 SUMO 859 | Mot1 SUMO dose inactive
C/C=C/C(=O)OCC(=O)Nc1nc2ccc(C)cc2s1	Mot1-301 SUMO 360.6 | Mot1 SUMO dose inactive
Cn1cccc1CC(=O)NNC(=O)Nc1ccccc1F	none (no result: PHOSPHO1 block, pCIP destab)
O=C(NCCCCc1ccccc1)c1ccccc1Br	none (no result: PHOSPHO1 block, PvdQ inh, pCIP destab)
NC(=O)C1CCCN(C(=S)Nc2cccc3ccccc23)C1 (stereo not drawn)	Mot1-301 SUMO 909 | Mot1 SUMO dose inactive
C=CCn1c(CNC(=O)c2cccs2)nnc1SCC(=O)c1ccc(Br)cc1	none (no result: Mot1-301 SUMO)
CCOc1ccc(N2CC(C(=O)OC)CC2=O)cc1 (stereo not drawn)	Mot1-301 SUMO 385 | Mot1 SUMO dose inactive
CCCCC(=O)NC(=S)Nc1nnn(CCC)n1	none
CCN(C(=O)COC(=O)c1cc([N+](=O)[O-])ccc1N1CCOCC1)C1CCS(=O)(=O)C1 (stereo not drawn)	none (no result: PHOSPHO1 block, pCIP destab)
Cc1cc(CNC(=O)COc2ccc(F)cc2Cl)cc(C)c1O	none

Assay outcomes from PubChem BioAssay.
